Binding signal data for one sequence are collected here from article PMC7862700, “An all-to-all approach to the identification of sequence-specific readers for epigenetic DNA modifications on cytosine”.

Holding throughout (test): DAPPL (digital affinity profiling via proximity ligation, sequencing); 10 mM Tris-HCl pH 7.5, 50 mM NaCl, 1 mM DTT, 4% glycerol, room temperature, 30 min; GST-TFs on glutathione beads, 16-mer random dsDNA library, 0.1% formaldehyde crosslink after washing; high values mean tight binding
One experiment addresses T1, FEV (Homo sapiens, UniProt Q99581 1-238).
T1 sequence: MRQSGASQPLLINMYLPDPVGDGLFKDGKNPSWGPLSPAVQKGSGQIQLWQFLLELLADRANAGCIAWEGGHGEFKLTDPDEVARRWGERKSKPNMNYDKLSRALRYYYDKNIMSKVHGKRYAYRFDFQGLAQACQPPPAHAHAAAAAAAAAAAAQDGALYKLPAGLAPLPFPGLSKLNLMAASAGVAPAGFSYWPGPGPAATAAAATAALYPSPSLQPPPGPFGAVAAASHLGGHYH
Conditions: protein: recombinant; tags: N-terminal GST; dsDNA, one strand shown. In outline:
(§1)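 Binding signal is given per hexamer as its read frequency for a factor divided by its frequency in the tag-only sample. GST-fused human transcription factors were expressed in yeast, captured on glutathione beads, barcoded with DNA and pooled with that sample, then incubated with 200 nmole of a 16-mer random double-stranded DNA library in Tris/NaCl/DTT/glycerol buffer for 30 min at room temperature. The pools were then washed, crosslinked, proximity-ligated, amplified by PCR and sequenced on an Illumina NextSeq500.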

A further experiment deals with ETV5 (Homo sapiens, UniProt P41161 1-510). The note with it: protein: recombinant; tags: N-terminal GST; dsDNA, one strand shown. The method in brief: as §1
Sequence of ETV5 (P41161 whole entry): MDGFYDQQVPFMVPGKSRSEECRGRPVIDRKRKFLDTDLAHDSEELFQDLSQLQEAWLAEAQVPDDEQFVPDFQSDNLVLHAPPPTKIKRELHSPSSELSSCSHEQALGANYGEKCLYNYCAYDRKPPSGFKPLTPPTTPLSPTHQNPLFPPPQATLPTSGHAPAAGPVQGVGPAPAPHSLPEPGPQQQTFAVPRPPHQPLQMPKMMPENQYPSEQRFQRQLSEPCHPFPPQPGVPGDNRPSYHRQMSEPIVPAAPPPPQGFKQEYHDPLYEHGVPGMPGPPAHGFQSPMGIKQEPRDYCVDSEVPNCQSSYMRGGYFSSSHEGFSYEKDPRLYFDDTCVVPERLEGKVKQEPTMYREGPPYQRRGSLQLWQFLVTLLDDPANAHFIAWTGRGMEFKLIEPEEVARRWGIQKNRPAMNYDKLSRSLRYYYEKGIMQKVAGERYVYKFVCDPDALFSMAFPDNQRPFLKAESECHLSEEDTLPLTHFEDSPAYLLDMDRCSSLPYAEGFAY
A further experiment deals with HSF1 (Homo sapiens, UniProt Q00613 1-529). The note with it: protein: recombinant; tags: N-terminal GST; chain copies: 3; dsDNA, one strand shown. The method in brief: as §1
Sequence of HSF1 (Q00613 whole entry): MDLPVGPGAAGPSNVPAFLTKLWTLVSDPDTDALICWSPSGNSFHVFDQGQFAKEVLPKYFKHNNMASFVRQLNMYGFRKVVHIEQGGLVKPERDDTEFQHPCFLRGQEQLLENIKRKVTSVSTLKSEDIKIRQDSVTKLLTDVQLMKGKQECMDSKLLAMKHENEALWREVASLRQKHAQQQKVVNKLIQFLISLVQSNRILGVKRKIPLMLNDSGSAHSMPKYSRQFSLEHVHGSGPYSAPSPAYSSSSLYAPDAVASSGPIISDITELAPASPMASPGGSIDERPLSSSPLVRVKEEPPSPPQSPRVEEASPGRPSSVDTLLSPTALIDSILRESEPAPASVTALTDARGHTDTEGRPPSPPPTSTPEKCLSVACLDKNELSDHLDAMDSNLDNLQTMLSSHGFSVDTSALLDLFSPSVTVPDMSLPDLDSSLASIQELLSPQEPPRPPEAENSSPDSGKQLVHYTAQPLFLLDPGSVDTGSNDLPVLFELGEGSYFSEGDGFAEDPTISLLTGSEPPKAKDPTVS
The next experiment addresses T2, SPIC (Homo sapiens, UniProt Q8N5J4 1-248).
T2 sequence: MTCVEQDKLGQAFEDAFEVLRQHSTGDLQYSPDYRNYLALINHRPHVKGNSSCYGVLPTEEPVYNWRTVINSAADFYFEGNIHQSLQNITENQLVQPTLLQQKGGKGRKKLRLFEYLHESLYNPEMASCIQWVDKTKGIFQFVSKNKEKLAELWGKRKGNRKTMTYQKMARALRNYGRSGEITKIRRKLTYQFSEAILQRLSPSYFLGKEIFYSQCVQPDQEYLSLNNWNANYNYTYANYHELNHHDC
The note with it: protein: recombinant; tags: N-terminal GST; dsDNA, one strand shown. The method in brief:
as §1

In a further experiment the target is ELF4 (Homo sapiens, UniProt Q99607 1-663). The note with it: protein: recombinant; tags: N-terminal GST; dsDNA, one strand shown. In outline:
as §1

A further experiment concerns the target T3, ELK4 (Homo sapiens, UniProt P28324-2 1-405).
T3 sequence: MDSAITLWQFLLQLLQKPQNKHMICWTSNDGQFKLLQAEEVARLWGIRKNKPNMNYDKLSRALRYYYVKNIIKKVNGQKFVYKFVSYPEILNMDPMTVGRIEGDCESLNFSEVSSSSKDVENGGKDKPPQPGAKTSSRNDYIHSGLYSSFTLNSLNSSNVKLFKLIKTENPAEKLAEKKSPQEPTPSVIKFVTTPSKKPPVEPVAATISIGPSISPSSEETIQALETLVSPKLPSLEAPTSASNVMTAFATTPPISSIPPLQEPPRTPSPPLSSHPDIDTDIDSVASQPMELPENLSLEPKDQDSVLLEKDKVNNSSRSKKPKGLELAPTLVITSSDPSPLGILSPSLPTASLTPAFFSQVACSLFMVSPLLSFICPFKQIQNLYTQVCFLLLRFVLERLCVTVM
Conditions: protein: recombinant; tags: N-terminal GST; dsDNA, one strand shown. In outline:
as §1

For a further experiment, the target named is T4, ETV2 (Homo sapiens, UniProt O00321 1-342).
T4 sequence: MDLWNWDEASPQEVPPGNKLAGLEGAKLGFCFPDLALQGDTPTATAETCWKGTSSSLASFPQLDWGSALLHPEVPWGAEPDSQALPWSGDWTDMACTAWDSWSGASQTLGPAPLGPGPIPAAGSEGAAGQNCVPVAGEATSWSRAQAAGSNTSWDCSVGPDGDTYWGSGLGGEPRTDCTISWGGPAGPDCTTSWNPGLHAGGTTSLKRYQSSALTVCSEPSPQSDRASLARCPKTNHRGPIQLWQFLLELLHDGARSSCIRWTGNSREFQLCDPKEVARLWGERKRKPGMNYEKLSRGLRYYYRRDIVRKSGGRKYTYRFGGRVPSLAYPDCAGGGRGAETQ
Conditions: protein: recombinant; tags: N-terminal GST; dsDNA, one strand shown. The method in brief: as §1

The target of the next experiment is T5, ELF3 (Homo sapiens, UniProt P78545 1-371).
T5 sequence: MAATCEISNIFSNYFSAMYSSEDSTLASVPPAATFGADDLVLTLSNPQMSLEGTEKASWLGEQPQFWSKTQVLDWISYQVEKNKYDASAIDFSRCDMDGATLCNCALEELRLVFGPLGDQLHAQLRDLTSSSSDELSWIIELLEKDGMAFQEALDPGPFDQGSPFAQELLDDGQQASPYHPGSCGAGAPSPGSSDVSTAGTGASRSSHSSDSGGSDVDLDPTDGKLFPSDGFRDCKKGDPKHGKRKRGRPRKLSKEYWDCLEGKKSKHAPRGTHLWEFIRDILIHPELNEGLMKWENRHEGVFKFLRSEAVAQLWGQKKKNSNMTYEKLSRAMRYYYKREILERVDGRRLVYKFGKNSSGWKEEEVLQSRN
Conditions: protein: recombinant; tags: N-terminal GST; dsDNA, one strand shown. The method in brief:
as §1

The next experiment has as its target CRX (Homo sapiens, UniProt O43186 1-299). The note with it: protein: recombinant; tags: N-terminal GST; dsDNA, one strand shown. The method in brief: as §1
A further experiment concerns the target ETV1 (Homo sapiens, UniProt P50549 1-477). Conditions: protein: recombinant; tags: N-terminal GST; dsDNA, one strand shown. In outline:
as §1

The target of another experiment is T6, ERF (Homo sapiens, UniProt P50548 1-548).
T6 sequence: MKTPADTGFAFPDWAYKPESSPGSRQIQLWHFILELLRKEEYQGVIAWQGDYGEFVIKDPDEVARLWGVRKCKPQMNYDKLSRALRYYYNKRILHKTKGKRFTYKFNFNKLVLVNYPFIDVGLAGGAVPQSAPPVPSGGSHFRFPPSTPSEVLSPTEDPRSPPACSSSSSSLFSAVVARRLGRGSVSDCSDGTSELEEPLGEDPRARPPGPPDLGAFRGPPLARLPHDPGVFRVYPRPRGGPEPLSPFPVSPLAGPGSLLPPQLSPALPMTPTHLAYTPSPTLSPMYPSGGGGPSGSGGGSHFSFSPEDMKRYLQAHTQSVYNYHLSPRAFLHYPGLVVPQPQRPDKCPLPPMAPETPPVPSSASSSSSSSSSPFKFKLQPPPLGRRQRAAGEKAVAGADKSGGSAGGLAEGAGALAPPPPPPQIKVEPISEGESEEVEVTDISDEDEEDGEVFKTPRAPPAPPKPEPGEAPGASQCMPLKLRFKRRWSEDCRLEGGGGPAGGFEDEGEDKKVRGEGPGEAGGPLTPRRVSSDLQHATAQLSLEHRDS
The note with it: protein: recombinant; tags: N-terminal GST; dsDNA, one strand shown. In outline: as §1

The target of a further experiment is T7, ETV3L (Homo sapiens, UniProt Q6ZN32 1-361).
T7 sequence: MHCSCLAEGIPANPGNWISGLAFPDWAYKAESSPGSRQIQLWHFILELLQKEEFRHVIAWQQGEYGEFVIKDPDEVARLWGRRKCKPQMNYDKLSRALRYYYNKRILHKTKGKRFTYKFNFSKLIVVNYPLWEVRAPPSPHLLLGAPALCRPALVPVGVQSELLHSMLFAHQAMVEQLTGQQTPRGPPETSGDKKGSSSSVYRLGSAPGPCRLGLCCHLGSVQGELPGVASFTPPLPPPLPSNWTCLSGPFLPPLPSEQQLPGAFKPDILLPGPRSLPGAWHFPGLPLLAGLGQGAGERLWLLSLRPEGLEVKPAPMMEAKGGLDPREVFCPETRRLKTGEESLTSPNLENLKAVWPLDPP
The note with it: protein: recombinant; tags: N-terminal GST; dsDNA, one strand shown. The method in brief: as §1

Another experiment addresses T8, ETS2 (Homo sapiens, UniProt P15036 1-469).
T8 sequence: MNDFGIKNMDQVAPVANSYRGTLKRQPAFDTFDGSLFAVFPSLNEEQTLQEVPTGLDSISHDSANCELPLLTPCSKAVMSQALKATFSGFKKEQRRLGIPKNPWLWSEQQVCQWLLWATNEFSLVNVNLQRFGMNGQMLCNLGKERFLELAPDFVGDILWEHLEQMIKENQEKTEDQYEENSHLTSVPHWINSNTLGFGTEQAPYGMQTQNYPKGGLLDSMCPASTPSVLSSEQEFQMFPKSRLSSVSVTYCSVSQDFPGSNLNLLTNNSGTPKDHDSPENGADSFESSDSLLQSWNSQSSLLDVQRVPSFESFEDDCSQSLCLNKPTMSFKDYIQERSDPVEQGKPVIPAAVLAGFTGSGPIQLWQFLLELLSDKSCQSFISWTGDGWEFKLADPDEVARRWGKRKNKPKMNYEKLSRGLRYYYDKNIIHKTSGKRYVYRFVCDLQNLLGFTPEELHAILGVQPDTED
Conditions: protein: recombinant; tags: N-terminal GST; dsDNA, one strand shown. In outline: as §1

The target in the next experiment is T9, SPDEF (Homo sapiens, UniProt O95238 1-335).
T9 sequence: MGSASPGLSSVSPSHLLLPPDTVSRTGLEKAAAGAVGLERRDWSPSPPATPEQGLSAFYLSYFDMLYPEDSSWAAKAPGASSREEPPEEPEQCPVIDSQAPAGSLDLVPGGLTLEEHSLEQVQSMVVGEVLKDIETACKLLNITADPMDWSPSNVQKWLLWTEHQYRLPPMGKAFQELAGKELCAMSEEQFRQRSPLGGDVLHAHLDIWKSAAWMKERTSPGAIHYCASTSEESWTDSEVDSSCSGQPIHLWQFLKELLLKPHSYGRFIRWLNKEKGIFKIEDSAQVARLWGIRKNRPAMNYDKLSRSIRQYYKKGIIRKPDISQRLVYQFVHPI
The note with it: protein: recombinant; tags: N-terminal GST; dsDNA, one strand shown. In outline: as §1

A further experiment deals with T10, ETV7 (Homo sapiens, UniProt Q9Y603 1-341).
T10 sequence: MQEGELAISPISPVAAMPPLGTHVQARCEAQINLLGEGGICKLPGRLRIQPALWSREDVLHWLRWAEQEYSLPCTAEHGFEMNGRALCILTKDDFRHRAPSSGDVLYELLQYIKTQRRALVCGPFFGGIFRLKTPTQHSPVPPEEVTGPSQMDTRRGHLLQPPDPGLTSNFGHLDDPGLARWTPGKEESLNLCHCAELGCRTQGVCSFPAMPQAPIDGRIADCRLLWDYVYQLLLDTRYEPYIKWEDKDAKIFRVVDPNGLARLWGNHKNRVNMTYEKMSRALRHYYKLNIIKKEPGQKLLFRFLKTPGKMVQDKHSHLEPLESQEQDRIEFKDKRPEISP
Conditions: protein: recombinant; tags: N-terminal GST; dsDNA, one strand shown. In outline:
as §1

A further experiment has as its target T11, ELF5 (Homo sapiens, UniProt Q9UKW6-2 1-255).
T11 sequence: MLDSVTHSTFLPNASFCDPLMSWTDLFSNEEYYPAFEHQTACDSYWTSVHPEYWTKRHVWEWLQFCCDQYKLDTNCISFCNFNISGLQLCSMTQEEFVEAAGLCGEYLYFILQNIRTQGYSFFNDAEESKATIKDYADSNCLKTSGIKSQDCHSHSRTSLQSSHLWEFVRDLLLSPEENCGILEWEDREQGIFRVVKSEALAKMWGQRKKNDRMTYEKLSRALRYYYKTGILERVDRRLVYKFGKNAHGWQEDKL
The note with it: protein: recombinant; tags: N-terminal GST; dsDNA, one strand shown. In outline:
as §1

A further experiment addresses T12, ETV3 (Homo sapiens, UniProt P41162-2 1-143).
T12 sequence: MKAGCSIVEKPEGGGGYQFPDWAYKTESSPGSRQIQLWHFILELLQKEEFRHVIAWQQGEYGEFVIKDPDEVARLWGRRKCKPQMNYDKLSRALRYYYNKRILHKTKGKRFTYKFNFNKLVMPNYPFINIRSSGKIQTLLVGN
The note with it: protein: recombinant; tags: N-terminal GST; dsDNA, one strand shown. In outline: as §1

In a further experiment the target is ETV6 (Homo sapiens, UniProt P41212 1-452). The note with it: protein: recombinant; tags: N-terminal GST; dsDNA, one strand shown. The method in brief: as §1
Sequence of ETV6 (P41212 whole entry): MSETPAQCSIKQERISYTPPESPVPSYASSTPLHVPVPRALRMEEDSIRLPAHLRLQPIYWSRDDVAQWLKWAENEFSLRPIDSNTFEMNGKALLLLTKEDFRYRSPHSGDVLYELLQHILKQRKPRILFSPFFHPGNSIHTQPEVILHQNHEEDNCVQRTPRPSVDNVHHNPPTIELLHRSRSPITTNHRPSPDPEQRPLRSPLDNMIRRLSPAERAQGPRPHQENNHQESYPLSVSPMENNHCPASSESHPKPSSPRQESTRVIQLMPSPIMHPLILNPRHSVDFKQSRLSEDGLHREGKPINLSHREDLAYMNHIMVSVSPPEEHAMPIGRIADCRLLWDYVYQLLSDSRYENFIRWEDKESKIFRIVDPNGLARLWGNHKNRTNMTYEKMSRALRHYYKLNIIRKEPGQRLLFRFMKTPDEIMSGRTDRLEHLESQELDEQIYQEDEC

Sequence of ELF4 (Q99607 whole entry): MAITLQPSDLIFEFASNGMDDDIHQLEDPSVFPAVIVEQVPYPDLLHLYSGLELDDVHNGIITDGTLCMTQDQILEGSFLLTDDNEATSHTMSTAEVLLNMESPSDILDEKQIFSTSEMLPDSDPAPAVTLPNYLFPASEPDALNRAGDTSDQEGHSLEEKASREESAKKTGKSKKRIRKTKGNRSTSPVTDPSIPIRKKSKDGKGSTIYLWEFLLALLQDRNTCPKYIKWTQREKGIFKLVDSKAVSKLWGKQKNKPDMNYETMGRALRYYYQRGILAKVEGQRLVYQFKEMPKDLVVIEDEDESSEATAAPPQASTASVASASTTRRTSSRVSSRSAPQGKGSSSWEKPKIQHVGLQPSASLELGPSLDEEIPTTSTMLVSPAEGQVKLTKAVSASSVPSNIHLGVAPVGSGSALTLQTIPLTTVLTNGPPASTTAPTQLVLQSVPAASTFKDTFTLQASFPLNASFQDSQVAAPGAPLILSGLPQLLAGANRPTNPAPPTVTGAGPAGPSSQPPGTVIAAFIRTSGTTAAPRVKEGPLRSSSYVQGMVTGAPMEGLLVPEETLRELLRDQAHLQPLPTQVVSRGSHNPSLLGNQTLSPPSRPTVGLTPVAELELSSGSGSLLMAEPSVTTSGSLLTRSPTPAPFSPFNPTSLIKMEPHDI
Sequence of ETV1 (P50549 whole entry): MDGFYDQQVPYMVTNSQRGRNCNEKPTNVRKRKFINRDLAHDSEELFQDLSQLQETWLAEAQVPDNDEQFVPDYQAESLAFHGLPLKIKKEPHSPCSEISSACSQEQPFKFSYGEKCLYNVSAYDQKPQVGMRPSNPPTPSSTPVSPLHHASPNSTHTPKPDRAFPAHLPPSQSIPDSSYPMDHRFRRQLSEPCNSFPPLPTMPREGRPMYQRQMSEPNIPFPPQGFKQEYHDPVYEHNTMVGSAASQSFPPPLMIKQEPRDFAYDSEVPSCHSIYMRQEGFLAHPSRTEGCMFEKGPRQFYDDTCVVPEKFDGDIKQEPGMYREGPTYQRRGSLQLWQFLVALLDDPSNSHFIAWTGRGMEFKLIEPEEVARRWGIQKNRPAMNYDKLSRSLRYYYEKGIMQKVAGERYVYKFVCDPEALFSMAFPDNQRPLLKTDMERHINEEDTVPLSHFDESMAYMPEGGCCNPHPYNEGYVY
Sequence of CRX (O43186 whole entry): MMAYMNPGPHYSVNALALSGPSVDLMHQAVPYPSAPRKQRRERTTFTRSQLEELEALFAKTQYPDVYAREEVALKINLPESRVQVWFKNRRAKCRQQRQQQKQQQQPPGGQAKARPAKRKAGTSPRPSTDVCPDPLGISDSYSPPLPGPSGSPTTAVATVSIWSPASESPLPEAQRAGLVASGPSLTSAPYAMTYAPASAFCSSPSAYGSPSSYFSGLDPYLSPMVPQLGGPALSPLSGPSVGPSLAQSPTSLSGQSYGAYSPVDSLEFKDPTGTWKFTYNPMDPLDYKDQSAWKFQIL

In the case of ATACAA, the binding signal was 1.09 fold enrichment (6-mer frequency, TF over GST control) with FEV; 1.15 fold enrichment (6-mer frequency, TF over GST control) with ETV5; 1.03 fold enrichment (6-mer frequency, TF over GST control) with HSF1; 1.06 fold enrichment (6-mer frequency, TF over GST control) with SPIC; 1.17 fold enrichment (6-mer frequency, TF over GST control) in the experiment with ELF4; 1.08 fold enrichment (6-mer frequency, TF over GST control) with ELK4. Further, the binding signal with ETV2 was 1.04 fold enrichment (6-mer frequency, TF over GST control); with ELF3, 1.16 fold enrichment (6-mer frequency, TF over GST control); with CRX it was 1.07 fold enrichment (6-mer frequency, TF over GST control); in the experiment with ETV1 it was 1.13 fold enrichment (6-mer frequency, TF over GST control); with ERF, 1.15 fold enrichment (6-mer frequency, TF over GST control); in the experiment with ETV3L, 1.12 fold enrichment (6-mer frequency, TF over GST control). For the same sequence, the binding signal is 1.19 fold enrichment (6-mer frequency, TF over GST control) with ETS2; 1.14 fold enrichment (6-mer frequency, TF over GST control) with SPDEF; 1.14 fold enrichment (6-mer frequency, TF over GST control) with ETV7; 1.08 fold enrichment (6-mer frequency, TF over GST control) in the experiment with ELF5; 1.08 fold enrichment (6-mer frequency, TF over GST control) in the experiment with ETV3; 1.12 fold enrichment (6-mer frequency, TF over GST control) in the experiment with ETV6.
